Mcl-1 Bim block: inhibitors of Bim peptide binding to Mcl-1, primary screen, biochemical, bead-based flow cytometry, multiplex | inhibition, % at 10 µM | Bim peptide-Mcl-1 binding | 190,000 tested, 0.1% active | AID 1009, 2008; in the data active means inhibition above about 40%;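 further: 0% = no compound tracer wells and 100% = peptide blocker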
Target sequence (Q07820 whole entry, looked up): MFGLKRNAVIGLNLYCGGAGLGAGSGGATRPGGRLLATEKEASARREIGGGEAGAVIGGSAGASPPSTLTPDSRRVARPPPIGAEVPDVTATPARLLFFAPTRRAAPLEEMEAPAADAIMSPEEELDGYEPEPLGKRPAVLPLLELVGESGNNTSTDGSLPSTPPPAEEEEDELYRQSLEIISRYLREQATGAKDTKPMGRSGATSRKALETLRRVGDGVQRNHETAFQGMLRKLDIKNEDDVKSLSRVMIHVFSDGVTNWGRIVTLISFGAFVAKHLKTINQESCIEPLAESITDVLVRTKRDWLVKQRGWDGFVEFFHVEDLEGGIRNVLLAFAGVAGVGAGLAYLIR
MCL1 BIM primary: inhibitors of MCL1 binding to BIM-BH3, primary screen, biochemical, fluorescence polarization; GST-MCL1 / FITC-Bim-BH3 fluorescence polarization; inhibition, % at 10.9 µM; 320,000 tested, 0.68% active; Induced myeloid leukemia cell differentiation protein Mcl-1 (Homo sapiens), Q07820;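 active means inhibition above the mean inhibition of all tested compounds plus 3 SD, set per campaign, cut at about 40% in these data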;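 further: 0% = DMSO wells and 100% = unlabeled Bim-BH3 peptide control; higher means more loss of mP so more displacement of Bim peptide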
Mcl1-Bid inh: Mcl-1/Bid binding inhibitors, primary screen, biochemical, TR-FRET, 1536-well; TR-FRET Mcl-1/Bid-Dy647 peptide binding; inhibition, % at 21.7 µM; 220,000 tested, 0.97% active; AID 1021, 2008;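 active means compounds that cut the binding signal by more than half at the single screening dose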;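 further: His-tagged Mcl-1 with europium anti-His antibody binding Bid BH3 peptide; 0% = Mcl-1 plus peptide wells and 100% = peptide-only wells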
14-3-3 Bad inh: inhibitors of 14-3-3 zeta/Bad binding, primary screen, biochemical, TR-FRET, bovine 14-3-3 zeta; 220,000 tested, 0.71% active; 14-3-3 protein zeta/delta (Bos taurus), P63103; inhibition, % at 21.7 µM; TR-FRET 14-3-3zeta/Dy647-pBad peptide displacement, 1 h;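 active means inhibition above about 70%, limit read from the data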;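 further: 0% = full 14-3-3 plus peptide FRET controls and 100% = background without 14-3-3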
Target sequence (P63103 whole entry, looked up): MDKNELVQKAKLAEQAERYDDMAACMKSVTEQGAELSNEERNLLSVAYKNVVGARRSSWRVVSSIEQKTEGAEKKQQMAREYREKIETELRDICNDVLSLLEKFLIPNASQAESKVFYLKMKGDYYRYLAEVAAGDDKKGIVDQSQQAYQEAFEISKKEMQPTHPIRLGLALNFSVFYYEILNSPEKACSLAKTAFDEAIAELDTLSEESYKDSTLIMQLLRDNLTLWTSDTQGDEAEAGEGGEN
Mcl1-Noxa inh: Mcl-1/Noxa binding inhibitors, primary screen, biochemical, TR-FRET, 1536-well; inhibition, % at 21.7 µM; 220,000 tested, 1.5% active; Induced myeloid leukemia cell differentiation protein Mcl-1 (Homo sapiens), Q07820; TR-FRET Mcl-1/Noxa peptide binding, 2 h;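 active means compounds that cut the protein-peptide binding signal by more than 50% relative to plate controls in a single-dose test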;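 further: His-tagged Mcl-1 with rhodamine Noxa BH3 peptide and terbium anti-His antibody; 0% = Mcl-1 plus Noxa peptide wells and 100% = peptide-only wells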
Starred values were filed as active, the others as inactive; · = no result shown; + = active, no number. Shown are actives, neighbours in structure and some others; about 2.5% of the full set was active somewhere.

SMILES | Mcl-1 Bim block | MCL1 BIM primary | Mcl1-Bid inh | 14-3-3 Bad inh | Mcl1-Noxa inh
Cn1ncc(S(=O)(=O)Cc2ccccc2)c(Cl)c1=O | · | 24 | -5 | 23 | 68*
O=C(COC(=O)c1cnccn1)Nc1ccc2c(c1)OCO2 | 0 | -4 | -1 | -5 | 62*
CC(C)CCNC(=O)c1ccc(Cl)c(N)c1 | 2 | -3 | -20 | 4 | 7
C1CCC(n2nnnc2CN2CCCC2)CC1 | 1 | 1 | 3 | -3 | 19
Cc1ccc(C(=O)Nc2ccc(N3CCCC3)cc2)cc1 | -1 | 1 | -35 | -8 | 78*
CCC1CCCN1Cn1cnc2c([nH]c3ccc(C)cc32)c1=O (configuration not stated) | -1 | 6 | 0 | -6 | 17
CCOc1ccc(CNC(=S)N/N=C\c2ccc([N+](=O)[O-])cc2)cc1 | -7 | 8 | 45 | 11 | 54*
CCOc1cc(C=C2C(=O)c3ccccc3C2=O)ccc1OCC(=O)Nc1ccc(C)cc1 | -2 | 20 | 86* | 29 | 43
Cc1cc(CNC(=O)COc2ccc(C#N)cc2)c2ccccc2n1 | 0 | -7 | 8 | 5 | 17
COC1=CC(=O)CC(C)C12Oc1c(Cl)c(OC)cc(OC)c1C2=O (configuration not stated) | 0 | -1 | 1 | 77* | -66
O=C(O)Cn1cnc2c(=S)nc[nH]c21 | · | -3 | 99* | -3 | 9
O=C(O)c1ccc(N2CCCCC2)cc1 | 0 | 3 | -8 | 2 | 8
O=C1N=c2ccccc2=C1c1sc(=S)n(-c2ccc(O)cc2)c1O | · | 8 | 21 | 21 | 70*
COc1ccccc1N(CC(=O)Nc1cccc(C(F)(F)F)c1)S(C)(=O)=O | -4 | 1 | -49 | -2 | -7
N#C/C(=C/c1ccc(-c2ccc(S(N)(=O)=O)cc2)o1)c1nc2ccccc2s1 | -23 | 15 | 53* | 65 | 21
CCOc1cc(/C=C2/NC(=O)N(CC(=O)Nc3cccc(C)c3)C2=O)ccc1OCC(N)=O | 1 | -4 | 3 | 20 | 59*
COc1ccc2nc(C)cc(SCC(=O)Nc3c(C)cccc3C)c2c1 | -2 | -4 | 68* | 41 | -7
Cc1nc(SC(C)C(=O)NC2CCCC2)c2ccccc2n1 (configuration not stated) | · | -2 | · | · | ·
CCOc1ccc(S(=O)(=O)n2nnc3ccccc32)cc1C(C)C | 2 | 1 | 11 | 71* | 19
CCCCc1c(O)nc(SCC(=O)N2CCCCC2)n(-c2ccccc2C)c1=O | 0 | -6 | -23 | 8 | 8
N#CC(C(=O)Nc1ccc(Cl)cc1)=C1Nc2ccccc2N1 | 1 | 2 | -2 | -9 | 51*
O/C(=C\c1nc2ccccc2[nH]1)c1cccs1 | · | 14 | · | · | ·
CCCOc1ccc(C(=O)NNC(=S)NC(C)=O)cc1 | -5 | 6 | -70 | -7 | -47
C[N+](C)(C)CCOc1ccc([N+](=O)[O-])cc1 | 0 | 1 | 14 | 11 | -5
Cc1cccc2cc(C(c3nnnn3C(C)(C)C)N3CCN(C(=O)c4ccco4)CC3)c(=O)[nH]c12 (configuration not stated) | -3 | 6 | 3 | 79* | 21
SMILES | Mcl-1 Bim block | MCL1 BIM primary | Mcl1-Bid inh | 14-3-3 Bad inh | Mcl1-Noxa inh
CCOCCCNC(=O)C(NC(=O)c1ccc(NC(C)=O)cc1)c1ccccc1 (configuration not stated) | -3 | 3 | -1 | 73* | 6
C=CCn1cc(C(=O)NCc2ccco2)c(=O)c2cc(S(=O)(=O)N3CCCCCC3)ccc21 | -1 | 2 | 91* | -11 | 1
CC(C)(C)C(=O)Nc1ccccc1C(=O)OCC(=O)c1ccc2c(c1)OCCO2 | 2 | 6 | -14 | -4 | -4
COc1ccc(C)cc1NC(=O)CSc1ccc(-c2cccnc2)nn1 | 2 | 3 | -34 | -6 | 9
CCCS(=O)(=O)NCc1ccc2c(c1)cc(C)n2C | -5 | 3 | -33 | -3 | 13
O=C(O)/C=C/C(=O)Nc1ccc(NC(=O)c2ccccc2)c(Cl)c1 | 2 | -2 | -10 | 96* | 16
COc1ccc(CCSc2nnc(C3CCCCC3)n2N)cc1 | -4 | -3 | -19 | 11 | -3
COC(=O)C(NC(C)=O)(Nc1ccc(C)cn1)C(F)(F)F (configuration not stated) | · | 2 | 4 | -6 | -2
COc1ccc(C(CC(=O)N2CCCCC2)c2c(OC)cc(OC)c3c(-c4ccccc4)cc(=O)oc23)cc1 (configuration not stated) | · | 32 | -102 | 21 | 63*
COC(=O)c1nn(-c2ccc3c(c2)OCO3)cc1O | -3 | -4 | -41 | 0 | 10
CC(C)(C)NC(=O)c1ccc2c(c1)N(CC(=O)N1CCCCC1)C(=O)C(C)(C)O2 | · | 9 | · | · | ·
CCn1c(C(Cc2ccccc2)NC(=O)COC)nc2ccccc21 (configuration not stated) | -1 | -1 | -6 | 2 | -1
CCOc1ccc(NC(=O)CN2C(=O)/C(=C3\SC(=S)N(C4CCS(=O)(=O)C4)C3=O)c3ccccc32)cc1 (configuration not stated) | · | · | 81* | 67 | 68*
O=C(N/N=C/c1ccc(OC(=O)c2cccc(F)c2)cc1)c1cccnc1 | · | -14 | · | · | ·
Cc1ccc(OCC(=O)NNc2c3ccccc3nc3ccccc23)cc1 | 1 | 3 | 62* | 17 | 51*
CCCNC(=O)CSc1nc2ccccc2c(=O)n1CCC | -2 | 5 | 3 | 9 | 1
O=C(CSc1nnc2c(n1)[nH]c1ccccc12)NCc1ccco1 | -6 | 13 | -27 | -5 | 73*
CSCCOC(=O)c1[nH]c2c(c1C)C(=O)CC(c1ccco1)C2 (configuration not stated) | 0 | 10 | -38 | 5 | 58*
Cc1ccc2[nH]c(=O)c(CN(CCO)Cc3nnnn3CCc3ccccc3)cc2c1 | 1 | -2 | -6 | 2 | -12
COc1cc2[nH]c(=O)n(CCC(=O)N3CCN(c4cccc(C)c4C)CC3)c(=O)c2cc1OC | -3 | 3 | 54* | 19 | 21
O=[N+]([O-])c1ccccc1-c1ccc(/C=N/n2cnnc2)o1 | -2 | 14 | -31 | 3 | 18
C=C(C)C(=O)Nc1cccc(C2=NOC3(C2)C[C@@H](C(N)=O)N(C(=O)c2cc([N+](=O)[O-])cc([N+](=O)[O-])c2)C3)c1 (some centres not stated) | · | 1 | -111 | 17 | 46
OCCCc1nc2n(n1)C(c1cccs1)C=C(c1ccc(Br)cc1)N2 (configuration not stated) | 2 | + | -5 | 15 | 10
CCOC(=O)C1CCN(C(=O)COC(=O)COc2ccccc2OC)CC1 | -2 | 8 | -4 | 5 | 12
O=C(CN(C(=O)CCNC(=O)c1ccco1)c1ccccc1)NC1CCCC1 | 0 | -1 | 0 | 2 | 10

Screening data deposited in PubChem BioAssay by several laboratories.
